# Experimental data: the supplement of paper PMC8728848
# The full list was thinned out, with the strongest signals kept by preference.
# B1: LTL (Lotus tetragonolobus), P19664 (protein)
# chain: VSFNYTEFKDDGSLILQGDAKIWTDGRLAMPTDPLVNNPKTTRSAGRALYATPVPIWDSATGNVASFVTSFNFLFVIRELKYTPTDGLVFFLAPVGTEIPSGSTGGFLGIFDGSNGFNQFVAVEFDSYHNIWDPKSLRSSHVGIDVNSIMSLKAVNWNRVSGSLEKATIIYDSQTNILSVVMTSQNGQITTIYGTIDLKTVLPEKVSVGFSATTGNPEREKHDIYSWSFTSTLKEPEEQA
# Legend:
# Assay in all cases: glycan array binding signal (z-score within array); higher = stronger binding
# Settings in all cases: glycan notation: IUPAC condensed, linker removed
# [1] = molecular target: Fuc(a1-2)Gal(b1-3)GalNAc(b1-3)Gal(b1-4)Glc
# In short: (§1)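 Glycan array binding is given as a within-array Z-score, which can be read as non-binding when negative. The arrays, 3228 of them, came from the Consortium for Functional Glycomics database and were retained only where the protein sequence was available. Z-scores were averaged across arrays of the same protein sequence at different concentrations or buffers and across linkers.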
# [2] = molecular target: Fuc(a1-2)Gal(b1-3)[Fuc(a1-4)]GlcNAc(b1-2)Man(a1-3)[Fuc(a1-2)Gal(b1-3)[Fuc(a1-4)]GlcNAc(b1-2)Man(a1-3)]Man(b1-4)GlcNAc(b1-4)GlcNAc
# In short: as §1
# [3] = molecular target: Fuc(a1-2)Gal(b1-3)[Fuc(a1-4)]GlcNAc(b1-3)[Gal(b1-4)GlcNAc(b1-6)]Gal(b1-4)Glc
# In short: as §1
# Fuc(a1-2)Gal(b1-4)GlcNAc = molecular target: Fuc(a1-2)Gal(b1-4)GlcNAc
# In short: as §1
# [4] = molecular target: Fuc(a1-2)Gal(b1-4)GlcNAc6S
# In short: as §1
# [5] = molecular target: Fuc(a1-2)Gal(b1-4)[Fuc(a1-3)]GlcNAc
# In short: as §1
# Fuc(a1-2)GlcNAc = molecular target: Fuc(a1-2)GlcNAc
# In short: as §1
# [6] = molecular target: Fuc(a1-2)[Gal(a1-3)]Gal(b1-3)GalNAc
# In short: as §1
# [7] = molecular target: Fuc(a1-2)[Gal(a1-3)]Gal(b1-4)Glc
# In short: as §1
# [8] = molecular target: Fuc(a1-2)[Gal(a1-3)]Gal(b1-4)GlcNAc(b1-6)GalNAc
# In short: as §1
# [9] = molecular target: Fuc(a1-2)[GalNAc(a1-3)]Gal
# In short: as §1
# [10] = molecular target: Fuc(a1-2)[GalNAc(a1-3)]Gal(b1-4)GlcNAc(b1-3)GalNAc
# In short: as §1
# [11] = molecular target: Fuc(a1-3)[Gal(b1-4)]GlcNAc(b1-3)Gal(b1-4)[Fuc(a1-3)]GlcNAc(b1-3)Gal(b1-4)[Fuc(a1-3)]GlcNAc
# In short: as §1
# [12] = molecular target: Fuc(a1-3)[Gal3S(b1-4)]Glc6S
# In short: as §1
# Gal(b1-3)GalNAc(b1-3)Gal = molecular target: Gal(b1-3)GalNAc(b1-3)Gal
# In short: as §1
# [13] = molecular target: Gal(b1-3)GalNAc(b1-3)Gal(a1-4)Gal(b1-4)Glc
# In short: as §1
# [14] = molecular target: Gal(b1-3)[Fuc(a1-4)]GlcNAc(b1-3)Gal(b1-4)GlcNAc
# In short: as §1
# [15] = molecular target: Gal(b1-3)[Neu5Ac(a2-6)]GalNAc
# In short: as §1
# Gal(b1-4)Gal = molecular target: Gal(b1-4)Gal
# In short: as §1
# [16] = molecular target: Gal(b1-4)GlcNAc(b1-3)Gal(b1-4)GlcNAc(b1-3)Gal(b1-4)GlcNAc(b1-2)Man(a1-3)[Gal(b1-4)GlcNAc(b1-3)Gal(b1-4)GlcNAc(b1-3)Gal(b1-4)GlcNAc(b1-2)Man(a1-6)]Man(b1-4)GlcNAc(b1-4)GlcNAc
# In short: as §1
# [17] = molecular target: Gal(b1-4)GlcNAc(b1-3)Gal(b1-4)GlcNAc(b1-3)Gal(b1-4)GlcNAc(b1-3)Gal(b1-4)GlcNAc(b1-2)Man(a1-3)[Gal(b1-4)GlcNAc(b1-3)Gal(b1-4)GlcNAc(b1-3)Gal(b1-4)GlcNAc(b1-3)Gal(b1-4)GlcNAc(b1-2)Man(a1-6)]Man(b1-4)GlcNAc(b1-4)GlcNAc
# In short: as §1
# [18] = molecular target: Gal(b1-4)GlcNAc(b1-3)Gal(b1-4)GlcNAc(b1-3)GalNAc
# In short: as §1
# [19] = molecular target: Gal(b1-4)GlcNAc(b1-3)Gal(b1-4)GlcNAc(b1-3)[Gal(b1-4)GlcNAc(b1-3)Gal(b1-4)GlcNAc(b1-6)]GalNAc
# In short: as §1
# Gal3S(b1-3)GalNAc = molecular target: Gal3S(b1-3)GalNAc
# In short: as §1
# [20] = molecular target: Gal3S(b1-4)[Fuc(a1-3)]GlcNAc6S
# In short: as §1
# Gal3S6S(b1-4)GlcNAc = molecular target: Gal3S6S(b1-4)GlcNAc
# In short: as §1
# Gal6S(b1-4)Glc = molecular target: Gal6S(b1-4)Glc
# In short: as §1
# Gal6S(b1-4)GlcNAc = molecular target: Gal6S(b1-4)GlcNAc
# In short: as §1
# [21] = molecular target: GalNAc(b1-4)GlcNAc(b1-2)Man(a1-3)[GalNAc(b1-4)GlcNAc(b1-2)Man(a1-6)]Man(b1-4)GlcNAc(b1-4)GlcNAc
# In short: as §1
binder,measurement,setting,value
B1,glycan array binding signal (z-score),[1],0.013
same,glycan array binding signal (z-score),[2],0.157
same,glycan array binding signal (z-score),[3],-0.265
same,glycan array binding signal (z-score),Fuc(a1-2)Gal(b1-4)GlcNAc,0.463
same,glycan array binding signal (z-score),[4],-0.057
same,glycan array binding signal (z-score),[5],4.58
same,glycan array binding signal (z-score),Fuc(a1-2)GlcNAc,2.03
same,glycan array binding signal (z-score),[6],0.102
same,glycan array binding signal (z-score),[7],-0.211
same,glycan array binding signal (z-score),[8],-0.201
same,glycan array binding signal (z-score),[9],-0.25
same,glycan array binding signal (z-score),[10],-0.219
same,glycan array binding signal (z-score),[11],8.86
same,glycan array binding signal (z-score),[12],0.757
same,glycan array binding signal (z-score),Gal(b1-3)GalNAc(b1-3)Gal,-0.295
same,glycan array binding signal (z-score),[13],0.007
same,glycan array binding signal (z-score),[14],-0.389
same,glycan array binding signal (z-score),[15],-0.277
same,glycan array binding signal (z-score),Gal(b1-4)Gal,-0.131
same,glycan array binding signal (z-score),[16],3.1
same,glycan array binding signal (z-score),[17],0.014
same,glycan array binding signal (z-score),[18],2.04
same,glycan array binding signal (z-score),[19],2.93
same,glycan array binding signal (z-score),Gal3S(b1-3)GalNAc,-0.003
same,glycan array binding signal (z-score),[20],-0.287
same,glycan array binding signal (z-score),Gal3S6S(b1-4)GlcNAc,0.068
same,glycan array binding signal (z-score),Gal6S(b1-4)Glc,-0.131
same,glycan array binding signal (z-score),Gal6S(b1-4)GlcNAc,-0.022
same,glycan array binding signal (z-score),[21],1.48
